From PubChem BioAssay AID1159580 (chemical genetic matrix, 2015)
The whole screen tested about 5,500 compounds, of which about 2,000 (36%) were called active. Roughly 18% stayed inconclusive and do not appear here. Cut-off read from the data, not from the text of the source: active = normalized growth mostly below about 0.91 (no sharp cut-off); inconclusive = no clear call, values can overlap the other calls; inactive = mostly above about 0.92. This is one part of the list.

Assay: chemical genetic growth profiling, strain panel (AID 1159580);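 note: tested at 20 µM; growth read once vehicle control cultures reached saturation at 30 °C; 1 = growth at the plate median or of vehicle wells; lower values mean less growth of the strain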
Conditions: growth OD

Measured: normalized growth

CC(=O)O[C@H]1CC[C@@]2(C)C(=CC(=O)C3C4CCC(C(C)CCCC(C)C)[C@@]4(C)CCC32)C1 (stereo not given in full)
inactive: S. cerevisiae deletion strains, locus YAL013W, strain DEP1, stronger effect = lower value 1.01 | S. cerevisiae deletion strains, locus YAL021C, strain ccr4, stronger effect = lower value 0.992 | S. cerevisiae deletion strains, locus YAL026C, strain drs2, stronger effect = lower value 1.02 | S. cerevisiae deletion strains, locus YAL030W, strain snc1, stronger effect = lower value 0.992 | S. cerevisiae deletion strains, locus YBL061C, strain skt5, stronger effect = lower value 0.988 | S. cerevisiae deletion strains, locus YBR009C, strain hhf1, stronger effect = lower value 1.01 | S. cerevisiae deletion strains, locus YBR021W, strain FUR4, stronger effect = lower value 0.999 | S. cerevisiae deletion strains, locus YBR023C, strain chs3, stronger effect = lower value 0.985 | S. cerevisiae deletion strains, locus YBR171W, strain sec66, stronger effect = lower value 0.996 | S. cerevisiae deletion strains, locus YBR229C, strain ROT2, stronger effect = lower value 1 | S. cerevisiae deletion strains, locus YBR231C, strain swc5, stronger effect = lower value 1.02 | S. cerevisiae deletion strains, locus YBR279W, strain paf1, stronger effect = lower value 0.996 | S. cerevisiae deletion strains, locus YCL011C, strain gbp2, stronger effect = lower value 0.994 | S. cerevisiae deletion strains, locus YCL016C, strain dcc1, stronger effect = lower value 0.99 | S. cerevisiae deletion strains, locus YCL029C, strain bik1, stronger effect = lower value 0.986 | S. cerevisiae deletion strains, locus YCL061C, strain MRC1, stronger effect = lower value 1 | S. cerevisiae deletion strains, locus YCL069W, strain vba3, stronger effect = lower value 0.997 | S. cerevisiae deletion strains, locus YCR088W, strain abp1, stronger effect = lower value 0.995 | S. cerevisiae deletion strains, locus YDL005C, strain med2, stronger effect = lower value 0.971 | S. cerevisiae deletion strains, locus YDL035C, strain GPR1, stronger effect = lower value 1.02 | S. cerevisiae deletion strains, locus YDL040C, strain nat1, stronger effect = lower value 0.991 | S. cerevisiae deletion strains, locus YDL074C, strain BRE1, stronger effect = lower value 1.04 | S. cerevisiae deletion strains, locus YDL101C, strain DUN1, stronger effect = lower value 1 | S. cerevisiae deletion strains, locus YDL185W, strain tfp1, stronger effect = lower value 1.02 | S. cerevisiae deletion strains, locus YDL192W, strain arf1, stronger effect = lower value 1 | S. cerevisiae deletion strains, locus YDR001C, strain nth1, stronger effect = lower value 0.99 | S. cerevisiae deletion strains, locus YDR069C, strain doa4, stronger effect = lower value 0.992 | S. cerevisiae deletion strains, locus YDR101C, strain arx1, stronger effect = lower value 1 | S. cerevisiae deletion strains, locus YDR137W, strain rgp1, stronger effect = lower value 1.01 | S. cerevisiae deletion strains, locus YDR150W, strain NUM1, stronger effect = lower value 0.998 | S. cerevisiae deletion strains, locus YDR159W, strain sac3, stronger effect = lower value 1.01 | S. cerevisiae deletion strains, locus YDR162C, strain NBP2, stronger effect = lower value 1.01 | S. cerevisiae deletion strains, locus YDR195W, strain ref2 0.977 | S. cerevisiae deletion strains, locus YDR297W, strain sur2, stronger effect = lower value 0.995 | S. cerevisiae deletion strains, locus YDR318W, strain mcm21, stronger effect = lower value 0.978 | S. cerevisiae deletion strains, locus YDR334W, strain swr1, stronger effect = lower value 0.994 | S. cerevisiae deletion strains, locus YDR335W, strain msn5, stronger effect = lower value 0.993 | S. cerevisiae deletion strains, locus YDR388W, stronger effect = lower value 0.979 | S. cerevisiae deletion strains, locus YDR392W, strain spt3, stronger effect = lower value 0.944 | S. cerevisiae deletion strains, locus YDR502C, strain sam2, stronger effect = lower value 1 | S. cerevisiae deletion strains, locus YEL003W, strain gim4, stronger effect = lower value 1.01 | S. cerevisiae deletion strains, locus YEL037C, strain rad23, stronger effect = lower value 0.994 | S. cerevisiae deletion strains, locus YEL061C, strain CIN8 (second series), stronger effect = lower value 0.995 | S. cerevisiae deletion strains, locus YEL061C, strain CIN8, stronger effect = lower value 1 | S. cerevisiae deletion strains, locus YER015W, strain faa2, stronger effect = lower value 0.996 | S. cerevisiae deletion strains, locus YER016W, strain bim1, stronger effect = lower value 0.989 | S. cerevisiae deletion strains, locus YER110C, stronger effect = lower value 0.982 | S. cerevisiae deletion strains, locus YER111C, strain swi4, stronger effect = lower value 0.999 | S. cerevisiae deletion strains, locus YER155C, strain BEM2 (second series), stronger effect = lower value 1.01 | S. cerevisiae deletion strains, locus YER155C, strain BEM2, stronger effect = lower value 1.01 | S. cerevisiae deletion strains, locus YER167W, strain BCK2, stronger effect = lower value 1.01 | S. cerevisiae deletion strains, locus YFR010W, strain ubp6, stronger effect = lower value 1.01 | S. cerevisiae deletion strains, locus YGL078C, strain dbp3, stronger effect = lower value 1.02 | S. cerevisiae deletion strains, locus YGL086W, strain mad1, stronger effect = lower value 1.01 | S. cerevisiae deletion strains, locus YGL167C, strain pmr1, stronger effect = lower value 0.993 | S. cerevisiae deletion strains, locus YGL173C, strain kem1, stronger effect = lower value 0.978 | S. cerevisiae deletion strains, locus YGL227W, strain vid30, stronger effect = lower value 0.984 | S. cerevisiae deletion strains, locus YGL240W, strain doc1, stronger effect = lower value 1.01 | S. cerevisiae deletion strains, locus YGL248W, strain PDE1, stronger effect = lower value 0.987 | S. cerevisiae deletion strains, locus YGL253W, strain hxk2, stronger effect = lower value 0.993 | S. cerevisiae deletion strains, locus YGR135W, strain pre9, stronger effect = lower value 0.984 | S. cerevisiae deletion strains, locus YGR252W, strain gcn5, stronger effect = lower value 1.07 | S. cerevisiae deletion strains, locus YHR013C, strain ard1, stronger effect = lower value 0.994 | S. cerevisiae deletion strains, locus YHR027C, strain rpn1, stronger effect = lower value 0.994 | S. cerevisiae deletion strains, locus YHR030C, strain SLT2, stronger effect = lower value 1 | S. cerevisiae deletion strains, locus YHR079C, strain IRE1 (second series), stronger effect = lower value 0.991 | S. cerevisiae deletion strains, locus YHR094C, strain hxt1, stronger effect = lower value 0.975 | S. cerevisiae deletion strains, locus YHR129C, strain ARP1, stronger effect = lower value 0.999 | S. cerevisiae deletion strains, locus YHR142W, strain chs7, stronger effect = lower value 0.979 | S. cerevisiae deletion strains, locus YHR200W, strain rpn10, stronger effect = lower value 0.985 | S. cerevisiae deletion strains, locus YIL066C, strain RNR3, stronger effect = lower value 1 | S. cerevisiae deletion strains, locus YIL073C, strain SPO22, stronger effect = lower value 1.03 | S. cerevisiae deletion strains, locus YIL125W, strain kgd1, stronger effect = lower value 1.01 | S. cerevisiae deletion strains, locus YIR030C, strain dcg1, stronger effect = lower value 0.989 | S. cerevisiae deletion strains, locus YJL092W, strain hpr5, stronger effect = lower value 0.99 | S. cerevisiae deletion strains, locus YJL095W, strain BCK1 (second series), stronger effect = lower value 0.982 | S. cerevisiae deletion strains, locus YJL095W, strain BCK1, stronger effect = lower value 1.01 | S. cerevisiae deletion strains, locus YJL115W, strain asf1, stronger effect = lower value 0.981 | S. cerevisiae deletion strains, locus YJL129C, strain trk1, stronger effect = lower value 0.989 | S. cerevisiae deletion strains, locus YJL134W, strain LCB3, stronger effect = lower value 1.01 | S. cerevisiae deletion strains, locus YJL154C, strain vps35, stronger effect = lower value 0.999 | S. cerevisiae deletion strains, locus YJL164C, strain tpk1, stronger effect = lower value 1 | S. cerevisiae deletion strains, locus YJL166W, strain qcr8, stronger effect = lower value 0.998 | S. cerevisiae deletion strains, locus YJL168C, strain set2, stronger effect = lower value 0.976 | S. cerevisiae deletion strains, locus YJL187C, strain SWE1 (second series), stronger effect = lower value 1.01 | S. cerevisiae deletion strains, locus YJL187C, strain SWE1, stronger effect = lower value 0.991 | S. cerevisiae deletion strains, locus YJR043C, strain POL32, stronger effect = lower value 1.01 | S. cerevisiae deletion strains, locus YJR075W, strain HOC1, stronger effect = lower value 1 | S. cerevisiae deletion strains, locus YKL009W, strain mrt4, stronger effect = lower value 1.04 | S. cerevisiae deletion strains, locus YKL068W, stronger effect = lower value 1 | S. cerevisiae deletion strains, locus YKL085W, strain MDH1 (second series), stronger effect = lower value 1 | S. cerevisiae deletion strains, locus YKL085W, strain MDH1, stronger effect = lower value 1 | S. cerevisiae deletion strains, locus YKL160W, strain elf1, stronger effect = lower value 0.996 | S. cerevisiae deletion strains, locus YKR001C, strain vps1, stronger effect = lower value 1.03 | S. cerevisiae deletion strains, locus YKR026C, strain gcn3, stronger effect = lower value 0.994 | S. cerevisiae deletion strains, locus YKR091W, strain srl3, stronger effect = lower value 0.994 | S. cerevisiae deletion strains, locus YLL001W, strain dnm1, stronger effect = lower value 0.984 | S. cerevisiae deletion strains, locus YLL026W, stronger effect = lower value 1 | S. cerevisiae deletion strains, locus YLL041C, strain sdh2, stronger effect = lower value 0.993 | S. cerevisiae deletion strains, locus YLR027C, strain aat2, stronger effect = lower value 1 | S. cerevisiae deletion strains, locus YLR039C, strain RIC1, stronger effect = lower value 1.03 | S. cerevisiae deletion strains, locus YLR058C, strain SHM2, stronger effect = lower value 0.999 | S. cerevisiae deletion strains, locus YLR102C, strain apc9, stronger effect = lower value 0.975 | S. cerevisiae deletion strains, locus YLR221C, strain rsa3, stronger effect = lower value 0.983 | S. cerevisiae deletion strains, locus YLR258W, strain gsy2, stronger effect = lower value 1.01 | S. cerevisiae deletion strains, locus YLR262C, strain YPT6 (second series), stronger effect = lower value 0.996 | S. cerevisiae deletion strains, locus YLR262C, strain YPT6, stronger effect = lower value 1.02 | S. cerevisiae deletion strains, locus YLR268W, strain sec22, stronger effect = lower value 1.02 | S. cerevisiae deletion strains, locus YLR320W, strain mms22, stronger effect = lower value 0.991 | S. cerevisiae deletion strains, locus YLR330W, strain CHS5, stronger effect = lower value 1 | S. cerevisiae deletion strains, locus YLR342W, strain FKS1 (second series), stronger effect = lower value 1.03 | S. cerevisiae deletion strains, locus YLR342W, strain FKS1, stronger effect = lower value 0.993 | S. cerevisiae deletion strains, locus YLR357W, strain rsc2, stronger effect = lower value 0.983 | S. cerevisiae deletion strains, locus YLR370C, strain arc18, stronger effect = lower value 0.994 | S. cerevisiae deletion strains, locus YLR371W, strain rom2, stronger effect = lower value 0.977 | S. cerevisiae deletion strains, locus YLR384C, strain iki3, stronger effect = lower value 0.971 | S. cerevisiae deletion strains, locus YLR418C, strain cdc73, stronger effect = lower value 1.02 | S. cerevisiae deletion strains, locus YML016C, strain PPZ1, stronger effect = lower value 1 | S. cerevisiae deletion strains, locus YML032C, strain rad52, stronger effect = lower value 0.985 | S. cerevisiae deletion strains, locus YML120C, strain ndi1, stronger effect = lower value 0.997 | S. cerevisiae deletion strains, locus YML124C, strain tub3, stronger effect = lower value 0.988 | S. cerevisiae deletion strains, locus YMR058W, strain fet3, stronger effect = lower value 1 | S. cerevisiae deletion strains, locus YMR078C, strain ctf18, stronger effect = lower value 0.988 | S. cerevisiae deletion strains, locus YMR125W, strain sto1, stronger effect = lower value 0.997 | S. cerevisiae deletion strains, locus YMR129W, stronger effect = lower value 0.989 | S. cerevisiae deletion strains, locus YMR205C, strain PFK2, stronger effect = lower value 0.993 | S. cerevisiae deletion strains, locus YMR223W, strain ubp8, stronger effect = lower value 0.983 | S. cerevisiae deletion strains, locus YMR231W, strain pep5, stronger effect = lower value 1 | S. cerevisiae deletion strains, locus YMR307W, strain GAS1, stronger effect = lower value 1.07 | S. cerevisiae deletion strains, locus YNL067W, strain RPL9B, stronger effect = lower value 1.01 | S. cerevisiae deletion strains, locus YNL071W, strain lat1, stronger effect = lower value 0.994 | S. cerevisiae deletion strains, locus YNL128W, strain TEP1, stronger effect = lower value 1.04 | S. cerevisiae deletion strains, locus YNL209W, strain ssb2, stronger effect = lower value 0.997 | S. cerevisiae deletion strains, locus YNL233W, strain BNI4, stronger effect = lower value 1.01 | S. cerevisiae deletion strains, locus YNL248C, strain rpa49, stronger effect = lower value 1.01 | S. cerevisiae deletion strains, locus YNL250W, strain rad50, stronger effect = lower value 1 | S. cerevisiae deletion strains, locus YNL271C, strain bni1, stronger effect = lower value 1.01 | S. cerevisiae deletion strains, locus YNL298W, strain CLA4, stronger effect = lower value 1.01 | S. cerevisiae deletion strains, locus YNL307C, strain MCK1, stronger effect = lower value 0.985 | S. cerevisiae deletion strains, locus YNL322C, strain KRE1 (second series), stronger effect = lower value 0.983 | S. cerevisiae deletion strains, locus YNR049C, strain mso1, stronger effect = lower value 0.993 | S. cerevisiae deletion strains, locus YNR052C, strain pop2, stronger effect = lower value 0.975 | S. cerevisiae deletion strains, locus YOL006C, strain TOP1, stronger effect = lower value 1.05 | S. cerevisiae deletion strains, locus YOL012C, strain htz1 0.955 | S. cerevisiae deletion strains, locus YOL147C, strain pex11, stronger effect = lower value 0.982 | S. cerevisiae deletion strains, locus YOR001W, strain rrp6, stronger effect = lower value 1.01 | S. cerevisiae deletion strains, locus YOR061W, strain CKA2, stronger effect = lower value 1.01 | S. cerevisiae deletion strains, locus YOR069W, strain VPS5, stronger effect = lower value 1.01 | S. cerevisiae deletion strains, locus YOR070C, strain gyp1, stronger effect = lower value 0.987 | S. cerevisiae deletion strains, locus YOR080W, strain dia2, stronger effect = lower value 0.996 | S. cerevisiae deletion strains, locus YOR083W, strain WHI5, stronger effect = lower value 0.98 | S. cerevisiae deletion strains, locus YOR106W, strain vam3, stronger effect = lower value 1.01 | S. cerevisiae deletion strains, locus YOR136W, strain idh2, stronger effect = lower value 0.995 | S. cerevisiae deletion strains, locus YOR144C, strain elg1, stronger effect = lower value 0.99 | S. cerevisiae deletion strains, locus YOR184W, strain ser1, stronger effect = lower value 0.998 | S. cerevisiae deletion strains, locus YOR265W, strain rbl2, stronger effect = lower value 1 | S. cerevisiae deletion strains, locus YOR270C, strain vph1, stronger effect = lower value 0.968 | S. cerevisiae deletion strains, locus YOR290C, strain snf2, stronger effect = lower value 0.974 | S. cerevisiae deletion strains, locus YOR316C, strain cot1, stronger effect = lower value 0.977 | S. cerevisiae deletion strains, locus YPL051W, strain arl3, stronger effect = lower value 1 | S. cerevisiae deletion strains, locus YPL078C, strain atp4, stronger effect = lower value 0.995 | S. cerevisiae deletion strains, locus YPL106C, strain sse1, stronger effect = lower value 0.978 | S. cerevisiae deletion strains, locus YPL240C, strain hsp82, stronger effect = lower value 0.993 | S. cerevisiae deletion strains, locus YPL241C, strain CIN2, stronger effect = lower value 1 | S. cerevisiae deletion strains, locus YPR119W, strain clb2, stronger effect = lower value 0.982 | S. cerevisiae deletion strains, locus YPR141C, strain kar3, stronger effect = lower value 0.993 | S. cerevisiae deletion strains, locus YPR163C, strain tif3, stronger effect = lower value 0.981 | S. cerevisiae deletion strains, locus YPR167C, strain met16, stronger effect = lower value 0.984 | S. cerevisiae deletion strains, strain wtn01, stronger effect = lower value 1.05 | S. cerevisiae strains, strain wild type, stronger effect = lower value 1.01
